HTR5A inv ag – inverse agonist of human HTR5A in OPRM1-OPRD1 counter-screen; P47898; HTR5A cell line, luminescence, inverse agonism; inhibition, % at 9.3 µM; 0.083% of 340,000 active; in the data active means inhibition mostly above about 23%, no sharp cut-off; inactive means mostly below about 18%;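 further: 0% = cells with DMSO and 100% = no-cell wells with DMSO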
OPRM1-OPRD1 ag – OPRM1-OPRD1 heterodimerization agonism; P35372+P41143; cells, luminescence; activation, % at 9.3 µM; 0.3% of 340,000 active; in the data active means activation above about 18%;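 further: 0% = vehicle-treated cells and 100% = reference agonist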
MIN6 prolif-1 – MIN6 beta-cell proliferation induction. MIN6 cells proliferation, ATPlite luminescence, 48 h; cells starved in 0.2% serum; 100% = growth in 10% serum. proliferation, % at 10 µM. 0.29% of 330,000 active. AID 2380;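 active means compounds whose signal lies at least 3.5 SD above the mean of all wells on their plate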;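 further: 0% = DMSO-treated cells in low-serum medium and 100% = 10% serum control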
HTR5A ag ctr – HTR5A agonism, opioid heterodimer counter-screen | HTR5A agonist assay, luminescence, cell-based | activation, % at 9.3 µM | 0.61% of 340,000 active | AID 504692; in the data active means activation mostly above about 9.5%, no sharp cut-off; inactive means mostly below about 7.6%;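 further: 0% = cells with vehicle only and 100% = reference agonist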
pCIP destab – p/CIP protein destabilization; Q05BA5; F442A p/CIP-EGFP cells, EGFP fluorescence, 16 h; decrease of EGFP signal, % at 10 µM; 0.01% of 290,000 active;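 active means EGFP signal decrease of at least 30% at 10 µM or well 3 SD below plate mean, unless failing retest; inactive means the rest, including hits failing retest or dose response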
MOR-DOR inv ag – inverse agonists of human mu-delta opioid receptor heterodimerization. AID 504357. inhibition, % at 9.3 µM. cell-based MOR-DOR heterodimer luminescence, inverse agonism. 0.21% of 340,000 active; in the data active means inhibition above about 22%, passing the limit was not always enough;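 further: 0% = cells with DMSO and 100% = wells without cells with DMSO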
MIN6 prolif-2 – confirmation of inducers of beta-cell replication in MIN6 cells; shares compounds with MIN6 prolif-1; MIN6 beta-cell proliferation, ATPlite luminescence, 48 h; cells kept in 0.2% serum; scaled between 0.2% and 10% serum; proliferation increase, % at 50 µM; 920 tested, under 10 active;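 active means proliferation increase above 40% at any of the four tested concentrations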
* = called active by the depositor; nt = not tested or not shown. Most compounds without a hit are left out; they make up all but 1.4% or so of the library.

SMILES	HTR5A inv ag	OPRM1-OPRD1 ag	MIN6 prolif-1	HTR5A ag ctr	pCIP destab	MOR-DOR inv ag	MIN6 prolif-2
Cc1ccc2oc(-c3ccc(NC(=O)c4ccncc4)cc3O)nc2c1	-6.0	-2.2	-1.1	2.3	-18.8	13.0	nt
CN(CC(=O)Nc1ccc(F)cc1)C(=O)CSc1nnc(Cc2ccccc2)o1	20.1	-0.2	-3.5	-8.2	nt	0.9	nt
COC(C(=O)Nc1ccnn1C1CCN(Cc2ccc(C)s2)CC1)c1ccccc1 (stereo unspecified)	1.6	-2.0	9.2*	4.2	-2.2	10.7	-2.7
Cn1c(=O)c2c(ncn2CC(=O)NC2CCCCC2)n(C)c1=O	nt	nt	11.3*	nt	-1.1	nt	-3.3
O=C1C(Cc2ccccc2)Nc2ncnc(N3CCCCC3)c2N1Cc1ccc(Cl)cc1 (stereo unspecified)	3.1	1.7	-8.6	-1.1	nt	-9.9	nt
CN(C)S(=O)(=O)c1cccc(NC(=O)COC(=O)CCc2nc3ccccc3s2)c1	8.8	-2.1	6.7*	1.7	-6.4	8.8	5.2
C[C@H](NC(=O)c1nc[nH]c1C(=O)N1CCN(c2ccccc2)CC1)C(=O)OCc1ccccc1	5.8	-1.4	-6.3	-0.8	-3.8	8.1	nt
Cc1cc2[nH]c(=O)c(=O)[nH]c2cc1S(=O)(=O)Nc1cccc(Cl)c1	7.1	-1.7	-1.2	4.8	-17.5	8.5	nt
Nc1ccc[n+](Cc2ccccn2)c1	1.1	-1.5	4.9*	-0.5	-16.7	6.1	1.1
COCC1CCCCN1C(=O)c1ccc(OC)c(OC2CCN(C(C)C)CC2)c1 (stereo unspecified)	1.9	-2.1	4.8*	-0.5	4.0	10.8	-1.9
COCC(Cc1ccccc1)NC(=O)Cn1cc(C)c(=O)[nH]c1=O (stereo unspecified)	3.9	-3.9	nt	-1.0	nt	18.3	nt
Cc1cc(NC(=O)c2c(-c3c(Cl)cccc3Cl)noc2C)n(C)n1	-5.4	-1.9	6.8*	3.2	-0.3	9.8	2.3
CCOC(=O)C1CSc2[nH]c(=O)sc2C1c1ccccc1 (stereo unspecified)	6.8	-2.0	11.7*	-0.5	5.1	10.4	-3.9
CCN(CC)S(=O)(=O)c1ccc(OC(C)C)c(NC(=O)C2=COCCO2)c1	1.0	-1.9	15.6*	-0.4	nt	10.5	-6.3
CN1CC(=O)N(CC(=O)Nc2cccc3ccccc23)C1=O	-6.9	-1.2	0.2	2.7	nt	4.7	nt
COc1cccc(CN(CC2CCCO2)S(=O)(=O)c2ccc(-n3cnnn3)c(OC)c2)c1 (stereo unspecified)	-8.3	-1.2	9.3*	3.1	-8.4	6.0	0.5
O=C(Nc1cc(-c2ccccc2)nn1C1CCCCC1)c1ccc(Cl)cc1	-17.6	3.5	-6.2	7.8	nt	-19.1	nt
CCc1cccc(NC(=O)c2cccc3c2C(=O)N(C2CCCCC2)C3)c1	22.8	0.9	-6.3	3.5	8.1	-4.6	nt
C=CCNc1nc(-c2ccccc2)c(C(=O)OCC)cc1C#N	-7.7	0.8	5.3*	3.6	1.2	-3.3	-6.3
CCOC(=O)N/N=C/c1cn(Cc2ccc(Cl)cc2)c2ccccc12	-5.3	-1.4	0.0	1.6	-6.3	6.9	nt
Cc1cn([C@H]2C[C@H](O)[C@@H](CCC(=O)NCCc3cnc[nH]3)O2)c(=O)[nH]c1=O	-9.0	-2.1	nt	2.4	nt	10.1	nt
COc1ccc(OC)c(NC(=O)c2nc(S(=O)(=O)Cc3ccccc3)ncc2Cl)c1	8.5	-2.2	-6.8	-2.1	-18.8	11.7	nt
O=[N+]([O-])c1cn(-c2nc(-c3ccco3)cc(C(F)(F)F)n2)cn1	3.8	-1.3	7.7*	-5.0	-6.4	7.8	-0.2
Cc1ccc(C)c(S(=O)(=O)/N=C2\C=C(NS(=O)(=O)c3ccccc3)C(=O)c3ccccc32)c1	-6.8	-4.5	-3.8	2.5	-1.3	24.0	nt
Cc1noc(C)c1S(=O)(=O)N(C)C[C@H]1Oc2c(cccc2N(C)C)C(=O)N([C@H](C)CO)C[C@@H]1C	-15.5	0.4	-1.7	4.5	nt	-1.7	nt
CC(C)(C)OC(=O)C[C@H]1C/C=C\C[C@H](CC(=O)N[C@H](CO)Cc2ccccc2)C(=O)N[C@@H](Cc2ccccc2)COC1=O	-6.0	-1.5	-0.9	8.9	nt	8.1	nt
CC1(C(=O)NC(=S)NNC(=O)c2ccncc2)CCCCC1	32.0*	-6.3	0.1	-9.4	-9.2	35.9*	nt
COc1ccc(COn2c(=O)c(C)[n+]([O-])c3ccccc32)cc1OC	-1.1	-1.4	5.1*	-1.1	-4.8	8.1	0.7
